Measurements published in PubChem BioAssay (EPA / NIEHS).
Activity calls are given as the source filed them. How the source made its calls: active means hit-call score of the fitted dose curve at least 0.9, where 1 is the maximum; inactive means score below 0.9.

Each molecule was assayed against Signal transducer and activator of transcription 3 (Homo sapiens) (UniProt P40763) (assay: ATG_STAT3_CIS: Attagene CIS-FACTORIAL HepG2 Assay for human Signal Transducer and Activator of Transcription 3 (STAT3) (AID 2282963)). Conditions: HepG2, Attagene cis-factorial STAT3 reporter transcription; actives raise or lower the signal.
Chain of Signal transducer and activator of transcription 3 (Homo sapiens) (P40763 whole entry, looked up): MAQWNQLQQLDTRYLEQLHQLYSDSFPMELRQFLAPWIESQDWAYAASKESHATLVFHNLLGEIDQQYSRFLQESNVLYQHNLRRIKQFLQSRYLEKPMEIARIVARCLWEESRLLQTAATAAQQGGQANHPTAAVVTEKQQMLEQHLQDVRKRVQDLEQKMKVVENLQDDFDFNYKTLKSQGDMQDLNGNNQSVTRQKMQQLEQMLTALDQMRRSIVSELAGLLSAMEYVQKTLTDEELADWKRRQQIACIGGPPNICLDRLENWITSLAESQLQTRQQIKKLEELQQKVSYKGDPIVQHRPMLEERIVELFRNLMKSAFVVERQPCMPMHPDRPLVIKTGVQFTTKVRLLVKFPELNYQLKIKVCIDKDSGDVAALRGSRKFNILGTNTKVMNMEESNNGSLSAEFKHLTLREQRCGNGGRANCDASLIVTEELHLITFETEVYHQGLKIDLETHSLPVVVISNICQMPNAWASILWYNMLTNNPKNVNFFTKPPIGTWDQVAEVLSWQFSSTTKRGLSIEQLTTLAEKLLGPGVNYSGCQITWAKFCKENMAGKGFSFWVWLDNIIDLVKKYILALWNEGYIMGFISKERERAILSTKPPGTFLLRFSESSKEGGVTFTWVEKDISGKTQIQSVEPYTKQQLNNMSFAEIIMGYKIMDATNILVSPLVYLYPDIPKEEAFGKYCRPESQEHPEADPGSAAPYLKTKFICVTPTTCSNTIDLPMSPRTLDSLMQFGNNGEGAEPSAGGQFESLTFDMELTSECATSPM
Protocol: ATG_CIS is a cell-based, multiplexed-readout assay that uses HepG2, a human liver cell line, with measurements taken at 24 hours after chemical dosing in a 24-well plate.ATG_STAT3_CIS is one of 52 assay component(s) measured or calculated from the ATG_CIS assay. It is designed to make measurements of mRNA induction, a form of inducible reporter, as detected with fluorescence intensity signals by Reverse transcription polymerase chain reaction (RT-PCR) and Capillary electrophoresis technology.Data from the assay component ATG_STAT3_CIS was analyzed into 1 assay endpoint. This assay endpoint, ATG_STAT3_CIS, was analyzed with bidirectional fitting relative to DMSO as the negative control and baseline of activity. Using a type of inducible reporter, measures of mRNA for gain or loss-of-signal activity can be used to understand the reporter gene at the transcription factor-level as they relate to the gene STAT3. Furthermore, this assay endpoint can be referred to as a primary readout, because this assay has produced multiple assay endpoints where this one serves a reporter gene function. To generalize the intended target to other relatable targets, this assay endpoint is annotated to the dna binding intended target family, where the subfamily is stat protein.
Human liver HepG2 cells are transiently transfected with multiple reporter transcription units (MRTUs) in 6-well plates using FuGene 6 reagent (Roche; 3 ml FuGene/1 mg DNA). The MRTU constructs are regulated by a cis-regulating element (promoter). […] A major difference between the CIS and TRANS system is that in CIS activities of endogenous TFs are measured, whereas the TRANS assay evaluates changes in activities of exogenous, chimeric NR-Gal4 proteins. […] At the end of 24 hour incubation, total RNA was isolated using TriZol reagent (Invitrogen). The isolated RNA is then reverse-transcribed using oligo(dT) primer and Mo-MLV reverse transcriptase (Invitrogen) with DNAse I (Ambion) treatment for 30 min. The one-tenth of the produced cDNA was amplified by PCR using Taq DNA polymerase (Invitrogen) and two reporter sequence-specific primers. The PCR products were fluorescently labeled by primer extension with 6-arboxyfluorescein (6-FAM) 5'-labeled reporter sequence-specific primer (2 min at 95 C, 20 s at 68 C and 10 min at 72 C) and these products were digested with 5U of HpaI (New England Biolabs) for 2h at 37 C. The fragments were purified using Qiaquick PCR columns (Qiagen), analyzed on an ABI 3130xL genetic analyzer (Applied Biosystems) with peak positions identified by using a set of X-rhodamine (ROX)-labeled MapMarker1000 molecular weight standards (BioVentures). The raw capillary electrophoresis data was processed using Attagraph software (Attagene).
For `Nc1cccc(S(=O)(=O)c2cccc(N)c2)c1`, the outcome was “inactive”.
For `CC(=O)C(C)=O`, the outcome was “inactive”.
In the case of `CC1CCC2CC1C2(C)C` (stereo not given), the outcome is reported as “inactive”.
`Clc1sc(Cl)c(Cl)c1Cl` was tested, and the outcome was “inactive”.
For `C=CCOC(=O)CCC1CCCCC1`, the outcome was “inactive”.
With `Cc1ccc2sc3cccc(C)c3c2c1` the outcome was “inactive”.
With `O=C(Nc1ccccc1)c1cc([N+](=O)[O-])ccc1Cl` the outcome was “inactive”.
For `Nc1cc(N)cc(C(=O)O)c1`, the outcome was “inactive”.
`OCCOCCOCCOCCO` was tested, and the outcome was “inactive”.
For `CC(C=O)Cc1ccc(C(C)C)cc1` (stereo not given), the outcome was “inactive”.
In the case of `O=C(O)CCCCCCCC(=O)O`, the outcome is reported as “inactive”.
For `CC(CCO)CCCC(C)(C)O` (stereo not given), the outcome was “inactive”.
`Nc1ccc(F)c([N+](=O)[O-])c1` was tested, and the outcome was “inactive”.
For `CC1(C)C(=O)N(Br)C(=O)N1Cl`, the outcome was “inactive”.
In the case of `COc1nc(C)nc(N)n1`, the outcome is reported as “inactive”.
For `C=C(C)C(=O)Nc1ccc(Cl)c(Cl)c1`, the outcome was “inactive”.
In the case of `OCc1cccnc1`, the outcome is reported as “inactive”.
With `COc1ccnc(CS(=O)c2nc3cc(OC(F)F)ccc3[nH]2)c1OC` (stereo not given) the outcome was “inactive”.
In the case of `CCC(C)CCCC(C)(C)O` (stereo not given), the outcome is reported as “inactive”.
For `CC1(C)[C@@H]2CC[C@@]1(C)[C@H](O)C2`, the outcome was “inactive”.
With `O=C[C@H](O)[C@H](O)[C@H](O)CO` the outcome was “inactive”.
`CC1(C)CCC(C)(C)c2cc(C(=O)Nc3ccc(C(=O)O)cc3)ccc21` was tested, and the outcome was “inactive”.
`CC(=O)[C@H]1CC[C@H]2[C@@H]3CC=C4C[C@@H](O)CC[C@]4(C)[C@H]3CC[C@]12C` was tested, and the outcome was “inactive”.
With `Cc1ccc(C(=O)c2cc(O)c(O)c([N+](=O)[O-])c2)cc1` the outcome was “inactive”.
With `COc1cccc(OC)c1` the outcome was “inactive”.
With `Cc1ncc([N+](=O)[O-])n1C` the outcome was “inactive”.
In the case of `OC[C@H]1O[C@H](O[C@]2(CCl)O[C@H](CCl)[C@@H](O)[C@@H]2O)[C@H](O)[C@@H](O)[C@H]1Cl`, the outcome is reported as “inactive”.
With `CCCCCCCCCCN` the outcome was “inactive”.
For `[Ca+2]`, the outcome was “inactive”.
In the case of `O=C(O)Cc1cccc2ccccc12`, the outcome is reported as “inactive”.
For `C#C[C@]1(O)CC[C@H]2[C@@H]3CCC4=Cc5oncc5C[C@]4(C)[C@H]3CC[C@@]21C`, the outcome was “inactive”.
With `CCCCN` the outcome was “inactive”.
With `O=[N+]([O-])c1cc(C(F)(F)F)ccc1Cl` the outcome was “inactive”.
For `N#Cc1nc(Cl)c(Cl)c(Cl)c1Cl`, the outcome was “inactive”.
With `C[C@]12CC[C@H]3[C@@H](CCC4=CC(=O)CC[C@@]43C)[C@@H]1CC[C@@H]2C(=O)CO` the outcome was “inactive”.
`CC(C)(C)NC(N)=O` was tested, and the outcome was “inactive”.
With `C=C(C)C(=O)OCc1ccccc1` the outcome was “inactive”.
In the case of `CC1(C)[C@H]2CC[C@]1(C)[C@H](O)C2`, the outcome is reported as “inactive”.
In the case of `Cc1ccc(O)c(C(C)(C)C)c1`, the outcome is reported as “inactive”.
In the case of `CCn1c2ccccc2c2cc(N)ccc21`, the outcome is reported as “inactive”.
